Measured values taken from ChEMBL document CHEMBL1201862, “PubChem BioAssay data set” (2004).
Among all 56,000 sequences or so, about 4,700 (8.4%) were called active. This is one part of a sample in which actives are shown more often than they occur. Rule as the data show it: active = GI50 up to about 1.1 µM and inactive = higher. Results with a measured potency or affinity are listed apart.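 1) Cells in 96-well plates. 2) Compound, 48 h, 5 concentrations. 3) Linear interpolation between surrounding doses. 4) Unreached endpoint = highest concentration. Here, GI50 denotes the concentration required for 50% inhibition of growth.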

Each substance was assayed on NCI-H460 (assay: NCI tumour cell line growth inhibition, 48 h).
For “[Bis(aminomethyl)dimethylsilane]tetrachloroplatinum(IV), CHEMBL2146190”, the GI50 was 577 nM.
With “[Bis(aminomethyl)tetramethylenesilane]tetrachloropaltinum(IV), CHEMBL2146189” the GI50 was 314 nM.
“cis-Bis[[(trimethylsilyl)methyl]amino]tetrachloroplatinum(IV), CHEMBL2146191” was tested, and the GI50 was 9770 nM.
“[Bis(aminomethyl)ethylmethylsilane]tetrachloroplatinum(IV), CHEMBL2146192” was tested, and the GI50 was 774 nM.
Substance “[Bis(aminomethyl)pentamethylenesilane]tetrachloropaltinum(IV), CHEMBL2146204” has a GI50 of 206 nM.
“mu-(1,7-nanodiamine-N,N')bis-(cis-aminedichloroplatimum (II)), CHEMBL2146215” showed a GI50 of 1610 nM.
“[Bis(aminomethyl)dimethylsilane]dichloroplatinum (II), CHEMBL2146201” was tested, and the GI50 was 3370 nM.
Work on “[Bis(aminomethyl)diethylsilane]tetrachloroplatinum(IV), CHEMBL2146203” yielded a GI50 of 438 nM.
Work on “[Bis(aminomethyl)tetramethylenesilane]dichloropaltinum(II), CHEMBL2146205” yielded a GI50 of 2640 nM.
“[Bis(aminomethyl)pentamethylenesilane]dichloropaltinum(II), CHEMBL2146202” was tested, and the GI50 was 312 nM.
Work on CISPLATIN, CHEMBL11359 yielded a GI50 of 579 nM.
